The text below walks through data of PubChem BioAssay (NCATS).

Residues, ends and D or L forms follow the SMILES beside them. *: point of attachment. Cbz = O=C(OCc1ccccc1)*

The assay in a line: qHTS profiling of the MIPE4 collection as inhibitors of Plasmodium falciparum (3D7) proliferation (AID 743344).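 Further: scaled between DMSO vehicle wells and 0.29 µM artemisinin as full inhibition.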 The note with it: P. falciparum 3D7 in erythrocytes, SYBR Green DNA fluorescence, 72 h; at 28.5 µM unless noted. An excerpt: Plasmodium falciparum is a virulent malarial parasite that kills 1-2 million people worldwide each year. Transmitted by mosquitoes, the sporozoite form of the parasite enters the blood stream to infect hepatocytes, where they become merozoites that infect red blood cells (erythrocytes). Within erythrocytes, merozoites begin a […] cycle of growth and division, after which the parasite is released to infect new red blood cells. Gametocytes, which form within erythrocytes as well, circulate in the bloodstream and are ingested by the mosquito, thereby completing the life cycle. To profile malarial isolates for differential chemical responses and to identify inhibitors of malarial growth, an assay that measures P. falciparum growth and replication within erythrocytes was employed. This assay uses a DNA binding fluorescent dye (SYBR Green) to detect parasite DNA following cell lysis. Because mature erythrocytes lack DNA, only Plasmodium-derived DNA is detected.
The SYBR Green viability assay was adapted from a method described previously (Plouffe et al., 2008). For screening 3 ul culture medium was dispensed into 1536 well black clear bottom plates (Aurora Biotechnologies) using a Multidrop Combi (Thermo Fisher Scientific Inc.), 23 nL compounds in DMSO were added by a pin tool (Kalypsys), and 5 ul of erythrocytes infected with P. falciparum (0.3% parasitemia, 2.5% hematocrit final concentration) were added. The plates were incubated at 37 C in a humidified incubator in 5% CO2 for 72 h, and 2 ul lysis buffer (20 mM Tris HCl, 10 mM EDTA, 0.16% saponin, 1.6% triton X, 10X SYBR Green I supplied as 10,000X […] by Invitrogen) was added to each well. The plates were mixed for 25 sec with gentle shaking and incubated overnight at room temperature in the dark. The following morning, fluorescence intensity at 485(14) nm excitation and 535(25) nm emission wavelengths was measured on an EnVision (Perkin Elmer) plate reader. Plate reads were normalized relative to the control inhibitor (0.29 uM artemisinin) and vehicle (DMSO) wells present on each plate and then corrected by an algorithm using vehicle-only control plates at the beginning and end of the compound plate stack.
A general note: qHTS replaces the single test concentration by a dilution series.
As to `COc1cccc2c1C(=O)c1c(O)c3c(c(O)c1C2=O)C[C@@](O)(C(=O)CO)C[C@@H]3O[C@H]1C[C@H](N)[C@@H](O)[C@H](C)O1`, the parasite growth, % of DMSO control was determined as 3.7%. Under `C[C@H](NCc1ccc(OCc2cccc(F)c2)cc1)C(N)=O` stands 8.15%; under `CS(=O)(=O)N1CCc2c(-c3cnc(N)nc3)nc(N3CCOCC3)nc21`, 5.02%; under `O=C(C=Cc1ccc(CN(CCO)CCc2c[nH]c3ccccc23)cc1)NO`, 4.37%. To `CC(=O)C1=C(O)C=C2Oc3c(C(C)=O)c(O)c(C)c(O)c3C2(C)C1=O` (stereo not given) belongs 82.6%; to `CC(C=CC1=C(C)CCCC1(C)C)=CC=CC(C)=CC(=O)Nc1ccc(O)cc1`, 4.7% [at 57.5 µM]. To `Oc1cc2c(cc1O)C1c3ccc(O)c(O)c3OCC1(O)C2` (stereo not given) belongs 13%; to `O=C(C[C@@H]1CC=CCCC(=O)O[C@H](c2ccccc2)CNC1=O)NCc1ccc(Cl)cc1`, 62.4%; to `C=CC1=C(C(=O)O)N2C(=O)[C@@H](NC(=O)C(=NO)c3csc(N)n3)[C@H]2SC1`, 92.8%.

With `Cc1cc(O)c2c(c1)C(=O)c1cccc(O)c1C2=O`, the parasite growth, % of DMSO control stood at 91.5%. With `CCC[C@H]1C[C@H](C(=O)N[C@@H]([C@@H]2O[C@@H](SC)[C@@H](O)[C@@H](O)[C@@H]2O)[C@H](C)Cl)N(C)C1`, the parasite growth, % of DMSO control was 30.4%. To `Cn1cc(C[C@@H](N)C(=O)O)c2ccccc21` belongs 103% [at 9.64 µM]. Under `Cc1cc(C(=O)NOCCO)c(Nc2ccc(I)cc2F)n(C)c1=O` stands 51.4%; under `CNC(=O)c1cccc(-c2ccc3c(N4CCOC[C@H]4C)nc(N4CCOC[C@H]4C)nc3n2)c1`, 8.56%; under `Cn1c(Nc2ccc(C(F)(F)F)cc2)nc2cc(Oc3ccnc(-c4ncc(C(F)(F)F)[nH]4)c3)ccc21`, 7.02%. `CC(C(C)N1CC(=O)NC(=O)C1)N1CC(=O)NC(=O)C1` (stereo not given): the parasite growth, % of DMSO control amounted to 88.4%.

With `CCCCCCCCCCCCc1ccc(S(=O)(=O)Nc2nncs2)cc1`, the parasite growth, % of DMSO control came to 79.3%. `CC(C)C[C@@H](C=O)NC(=O)[C@H](CC(C)C)NC(=O)[C@H](CC(C)C)NC(=O)OCc1ccccc1` (Cbz-Leu-Leu-Leu-aldehyde): the parasite growth, % of DMSO control was 4.63%. To `COc1cc(C(C)C)c(Oc2cnc(NC(CO)CO)nc2N)cc1I` belongs 82.2%; to `N=c1ccn2c(n1)O[C@H]1[C@@H](O)[C@@H](CO)O[C@H]12`, 82.9%.

As for `CC(C)c1cc(C(C)C)c(CC(=O)NS(=O)(=O)Oc2c(C(C)C)cccc2C(C)C)c(C(C)C)c1`, the parasite growth, % of DMSO control stood at 82.5%. To `COC[C@H](NC(=O)c1cnc(C)s1)C(=O)N[C@@H](COC)C(=O)N[C@@H](Cc1ccccc1)C(=O)[C@@]1(C)CO1` belongs 5.4%. `CCCNC(=O)[C@H]1O[C@H]1C(=O)N[C@H](C(=O)N1CCC[C@@H]1C(=O)OC)C(C)CC` (stereo not given in full) yielded a parasite growth, % of DMSO control of 88%. Molecule `Cc1ncc(-c2ccnc(Nc3ccc(S(C)(=O)=O)cc3)n2)n1C(C)C` returned a parasite growth, % of DMSO control of 6.84%. To `CC1=C(C(=O)Nc2cc3cn[nH]c3cc2F)C(c2ccc(Cl)cc2F)N=C(c2ccnc(Cl)c2)N1` (stereo not given) belongs 13.2%; to `Oc1ccc(-c2ccc(-c3cc(Nc4cccc(CNC5CC5)c4)n[nH]3)cc2)c(O)c1`, 9.07%. To `N#CC(=C(N)Sc1ccc(N)cc1)c1ccccc1C(F)(F)F` belongs 24.4%; to `Cc1ccc(-n2[nH]c(C)c(N=Nc3cccc(-c4cccc(C(=O)O)c4)c3O)c2=O)cc1C`, 57%; to `COC(=O)C=CC(=O)OC`, 76.2%. To `CC(C)(C)c1nc2c3cc[nH]c(=O)c3c3cc(F)ccc3c2[nH]1` belongs 59.4%; to `CCOC(=O)[C@H](CCc1ccccc1)N[C@@H](C)C(=O)N1[C@@H](C(=O)O)C[C@H]2CCC[C@@H]21`, 8.54%; to `NC(=NCCCCCCN=C(N)N=C(N)Nc1ccc(Cl)cc1)N=C(N)Nc1ccc(Cl)cc1`, 12.4%. As for `CCCCCCCCCCCCCCCC(=O)OC[C@@H](NC(=O)C(Cl)Cl)[C@H](O)c1ccc([N+](=O)[O-])cc1`, the parasite growth, % of DMSO control is 101%. Under `Cn1cnc(=N)c2[nH]cnc21` stands 5.58%; under `COC1=C2C[C@@H](C)C[C@H](OC)[C@@H](O)[C@@H](C)C=C(C)[C@H](OC(N)=O)[C@@H](OC)C=CC=C(C)C(=O)NC(=CC1=O)C2=O`, 5.43%. Under `COc1cc2ncnc(Nc3cccc(Br)c3)c2cc1OC` stands 8.2%; under `CCOC(=O)[C@@H](N)Cc1ccc(-c2cc(O[C@H](c3ccc(Cl)cc3-n3ccc(C)n3)C(F)(F)F)nc(N)n2)cc1`, 5.93%; under `C[C@H](NCc1ccc2c(c1)nc(NC(=O)c1ccc(-c3cn[nH]c3)s1)n2CCc1ccccc1)C(C)(C)C`, 5.07%. Molecule `COc1ccc(C[C@@H](C)[C@@H](C)Cc2ccc(OC)c(OC)c2)cc1OC` returned a parasite growth, % of DMSO control of 62.3%.

For `C[C@]12CCC(=O)C=C1[C@@H]1CC1[C@H]1[C@H]3[C@@H]4C[C@H]4[C@@]4(CCC(=O)O4)[C@@]3(C)CC[C@H]12` (stereo not given in full), the parasite growth, % of DMSO control amounted to 65.8%.
